HCV inhibitor: inhibitors of hepatitis C virus infection. AID 651820. Potency, µM (top dose mostly 41.8 µM), for inactives: top-dose activity change, negative = inhibition, actives largely listed as inhibitors. Huh7.5.1 HCVcc-Cre infection, luciferase reporter, 44 h. actives 3.4% (n = 340,000); active = well fitted inhibition curve with a large enough effect; inconclusive = small, poorly fitted or top-dose-only effect, or another doubt; inactive = no such curve, though single readings can be large or run the other way; note: potency is the fitted concentration of half-maximal effect; % is set by controls: 0 for no effect and ±100 for the full control effect
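Infectious HCVcc-Cre (~0.5 moi) was added to cells just after compound, with cells seeded 4 h earlier at 1,000 per well. Luciferase activity after 44 h culture reported infection; substrate was incubated 15 min at room temperature before reading.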
Cycloheximide cs: counter-screen for Shiga toxin inhibitors: cycloheximide protein synthesis inhibition | cell reporter, cycloheximide protein synthesis inhibition counterscreen | max response, % | actives 12% (n = 300,000) | AID 2314; in the data active = max response mostly above about 13%, no sharp cut-off; inactive = mostly below about 14%; note: read at 38.3 µM for the half of the compounds with a filed dose; 0% is about no effect
MARV entry inh: Marburg virus entry inhibition; Marburg virus pseudotyped entry inhibition, cell reporter; Potency, µM (series often up to 37.8 µM), inactives show at the top dose activity change, negative = inhibition, usual class: inhibitors; actives 1.8% (n = 300,000); AID 540276; calls by dose curve; tested in HEK293 cells; note: potency is the fitted concentration of half-maximal effect; % is set by controls: 0 for no effect and ±100 for the full control effect
LASV entry inh: blocks Lassa virus binding to or entry into cells; Lassa virus pseudotype entry inhibition, cell reporter; Potency, µM (series often up to 37.9 µM), for the others: at the highest dose activity change, negative = inhibition, actives largely listed as inhibitors; actives 1.2% (n = 300,000); AID 540256; calls by dose curve; tested in HEK293 cells; note: potency is the fitted concentration of half-maximal effect; % is set by controls: 0 for no effect and ±100 for the full control effect; nearly all actives have a fitted effect of over 50% in size
Shiga toxin inh: inhibitors of Shiga toxin in Vero cells | Vero cells, Shiga toxin protein synthesis inhibition reporter | inhibition, % at 38.7 µM | actives 9.2% (n = 290,000) | AID 2315; in the data active = inhibition mostly above about 28%, no sharp cut-off; inactive = mostly below about 43%; note: 0% is about no effect
FMDV antiviral: foot and mouth disease virus antiviral activity. FMDV antiviral cell-based qHTS. Potency, µM (highest dose often 57.9 µM), for inactives: top-dose activity change, negative = inhibition, most hits filed as inhibitors. AID 1159524. actives 1.2% (n = 410,000); calls by dose curve; tested in HEK293T cells; note: read-out not given here; potency is the fitted concentration of half-maximal effect; % is set by controls: 0 for no effect and ±100 for the full control effect; nearly all actives have a fitted effect of over 45% in size
Numbers without * were called inactive; ? = inconclusive; nt = no result shown; [ ] = dose if it differs, or a comment. Compounds with a hit are over-represented: about 13% of the library has one in this group of screens.

SMILES | HCV inhibitor | Cycloheximide cs | MARV entry inh | LASV entry inh | Shiga toxin inh | FMDV antiviral
COc1ccc(N(C(C)C(=O)N2CCCC2)S(C)(=O)=O)cc1 (configuration not stated) | 7% | 1 | nt | nt | nt | -11%
Cc1cccc(N2CCN(C(=O)c3ccc(N4CCCC4=O)cc3)CC2C)c1 (configuration not stated) | ? | -4 | ? | ? | -6 | 32µM*
COc1cccc(NC(=O)c2nc(S(C)(=O)=O)ncc2Cl)c1 | ? | 16 | ? | ? | 38 | 22µM*
O=C(CCNC(=O)c1ccc(Cl)cc1)NCCC1=CCCCC1 | 5% | nt | ? | ? | nt | 18%
O=c1oc2ccc(Br)cc2cc1S(=O)(=O)c1ccc(F)cc1 | ? | -7 | -6% | -19% | -17 | 28µM*
CC(C)(C)NC(=O)CN(C(=O)CCN1CCCc2ccccc21)C(C)(C)C | -2% | -3 | -24% | 17% | -4 | -18%
CC(=O)c1nn(-c2cccc(Br)c2)cc1C(=O)c1ccco1 | -22% | -1 | 2% | -2% | 24 | -1%
CCn1nnc2cc(C(=O)OCC(=O)N(C)Cc3cccc(F)c3)ccc21 | 4% | nt | nt | nt | nt | 7%
CN(C)c1ccc(NC(=O)C2CCCN(S(=O)(=O)c3ccccc3)C2)cc1 (configuration not stated) | ? | 1 | -23%[46.1 µM] | -15% | -9 | ?
COc1ccc(OC(=O)N(C)C[C@H]2OCc3cn(nn3)CCCC(=O)N([C@H](C)CO)C[C@@H]2C)cc1 | nt | nt | nt | nt | nt | 0%
COc1ccc(S(=O)(=O)N2CCCCC2)cc1NC(=O)C1CC(=O)N(Cc2ccco2)C1 (configuration not stated) | -11% | nt | ? | -22%[46.1 µM] | nt | 18%
O=C1C=C(N2CCCCCC2)C(=O)N1c1ccc(Cl)cc1 | 15% | 62* | ? | ? | 176* | -21%
CN(C)S(=O)(=O)c1ccc(NC(=O)c2ccc(Br)o2)cc1 | 14% | 28 | 1% | ? | -4 | 14%
Cn1c(CNc2cccc(Cl)c2)nnc1SCC(=O)OC1CCCCC1 | 3% | -1 | -5% | 10% | 16 | -25%
CCCc1ccc2oc(C(=O)NCCN3CCCC(C(N)=O)C3)c(C)c2c1 (configuration not stated) | ? | 8 | nt | nt | -4 | 5%
COc1ccc(/C=C2\SC(=N)N(c3nccs3)C2=O)cc1OC | ? | 14* | ? | -24%[46.1 µM] | -1 | ?
O=C(COC(=O)c1ccc(S(=O)(=O)NCc2ccco2)cc1)Nc1ccccc1 | 11% | nt | ? | -1% | nt | -11%
Cc1nnc(SCC(=O)N2CCCC2)n(N)c1=O | 15% | 6 | 10%[46.1 µM] | 8% | 39 | -10%
Cc1nn(C)c(N)c1C(O)(c1nccn1C)C(F)(F)F (configuration not stated) | 20% | -3 | 6% | 14% | -8 | -2%
O=C(O)c1ccc(Nc2cnc3ccccc3n2)cc1 | -7% | 38* | 1% | 4% | 63 | 0%
O=C(OCc1ccccc1)N1CCC2CC1c1cc(N3CCOCC3)ccc12 (configuration not stated) | 0.32µM* | nt | nt | nt | nt | 3%
C[C@@H]1NC(=O)[C@H](CCCN=C(N)N)NC(=O)c2cc([N+](=O)[O-])cc(I)c2NCCC[C@@H](C(N)=O)NC1=O | 7.9µM* | -1 | 3% | 5% | -8 | -16%
O=C(N/N=C/c1c[nH]c2ccccc12)c1cc(Cl)ccc1O | 12% | 45* | nt | nt | 44* | 48%
Cc1ccc(NC(=O)Nc2nnc(CSCCOc3ccc(Cl)cc3)s2)cc1 | 10% | -5 | 7% | 5% | -4 | 0%

Screening results: PubChem, National Center for Advancing Translational Sciences (NCATS)
